Measurements published in publication PMC8384837, “Expanding the binding specificity for RNA recognition by a PUF domain”.

Target: PUM1 PUF domain R5-RQR (Homo sapiens, UniProt Q14671 828-1176, C1007R;R1008Q;Q1011R)
Assay: yeast three-hybrid, YBZ-1, SC-Leu-His + 0.5 mM 3-AT, 4 days
Details: tags: N-Gal4 AD-HA kept; label: inside an RPR1-promoter hybrid RNA with tandem MS2 sites; ssRNA
Procedure, shortened: (§1)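 Sequencing with Illumina followed PCR amplification of the repeat regions from transformants grown four days on SC-Leu (input) or SC-Leu-His + 0.5 mM 3-AT (selection). The transformants were strain YBZ-1 with a LexA–MS2 coat fusion and a HIS3 reporter, carrying Pumilio-1 PUF domain libraries and matching RNA elements. The interaction score is the log change in variant frequency from input to selection, computed in log2 with a pseudocount of 1 for absent variants.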

Sequence of PUM1 PUF domain R5-RQR (Q14671 828-1176 C1007R/R1008Q/Q1011R): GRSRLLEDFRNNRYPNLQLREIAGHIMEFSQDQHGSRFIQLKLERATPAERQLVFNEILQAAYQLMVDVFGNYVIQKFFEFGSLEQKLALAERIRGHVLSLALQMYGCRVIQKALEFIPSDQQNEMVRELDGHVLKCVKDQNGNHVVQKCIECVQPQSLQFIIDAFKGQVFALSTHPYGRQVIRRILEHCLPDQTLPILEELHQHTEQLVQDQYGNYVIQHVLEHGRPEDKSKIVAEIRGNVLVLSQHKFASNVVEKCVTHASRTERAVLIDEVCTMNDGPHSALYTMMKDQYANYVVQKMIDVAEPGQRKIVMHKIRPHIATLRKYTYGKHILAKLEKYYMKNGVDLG

Sequence | binding signal
GGCUAGAACUAGUGGAUCCCCCGGCGCCCGGCGGCUCGAGCCCGGGUAAGUGUAAAUAGUCUGCAUGCCGCCGGGCGCCAUGCCUGCAGGUCGACUCUAGAAAACAUG | 1 log2 enrichment (interaction score)
GGCUAGAACUAGUGGAUCCCCCGGCGCCCGGCGGCUCGAGCCCGGGUAAGUGUCAAUAGUCUGCAUGCCGCCGGGCGCCAUGCCUGCAGGUCGACUCUAGAAAACAUG | 4.51 log2 enrichment (interaction score)
GGCUAGAACUAGUGGAUCCCCCGGCGCCCGGCGGCUCGAGCCCGGGUAAGUGUUAAUAGUCUGCAUGCCGCCGGGCGCCAUGCCUGCAGGUCGACUCUAGAAAACAUG | 4.81 log2 enrichment (interaction score)

Target: PUM1 PUF domain R1-RVE (Homo sapiens, UniProt Q14671 828-1176, S863R;R864V;Q867E)
Assay: as above
Details: tags: N-Gal4 AD-HA kept; label: inside an RPR1-promoter hybrid RNA with tandem MS2 sites; ssRNA
Procedure, shortened: as §1

Sequence of PUM1 PUF domain R1-RVE (Q14671 828-1176 S863R/R864V/Q867E): as the sequence (Q14671 828-1176 C1007R/R1008Q/Q1011R) above, with S36R, R37V, Q40E, R180C, Q181R, R184Q counted along it

Sequence | binding signal
GGCUAGAACUAGUGGAUCCCCCGGCGCCCGGCGGCUCGAGCCCGGGUAAGUGUAAAUGGUCUGCAUGCCGCCGGGCGCCAUGCCUGCAGGUCGACUCUAGAAAACAUG | 1.35 log2 enrichment (interaction score)
GGCUAGAACUAGUGGAUCCCCCGGCGCCCGGCGGCUCGAGCCCGGGUAAGUGUAAAUCGUCUGCAUGCCGCCGGGCGCCAUGCCUGCAGGUCGACUCUAGAAAACAUG | 2.37 log2 enrichment (interaction score)
GGCUAGAACUAGUGGAUCCCCCGGCGCCCGGCGGCUCGAGCCCGGGUAAGUGUAAAUUGUCUGCAUGCCGCCGGGCGCCAUGCCUGCAGGUCGACUCUAGAAAACAUG | 2.57 log2 enrichment (interaction score)
